The structures appear in SMILES notation.

The Inhibition is how much of the control response was suppressed. A lower Inhibition goes with little suppression.

The subject of the test is Plasmodium falciparum. The experiment in a line: GSK_TCMDC: Inhibition of Plasmodium falciparum Dd2 in whole red blood cells, using parasite LDH activity as an index of growth. Test compounds present at 2uM. It counts as functional.
In the case of `CCN(CC)Cc1cccc(-c2cc3c(-c4ccc(C(=O)O)c(C(C)C)c4)ccnc3[nH]2)c1OC.O=C(O)C(F)(F)F`, the Inhibition is listed as 99%. The result for `CC(C)OC(=O)c1ccccc1S(N)(=O)=O` reads 0%; that for `CN(C)Cc1c(O)ccc2[nH]c(-c3ccc(OC(F)(F)F)cc3)nc12`, 97%; that for `COc1cccc([C@@H](CC(=O)Nc2cc(C(F)(F)F)ccc2OC)Nc2ccc(C#N)c3ccccc23)c1`, 53%. The result for `CN(C)Cc1ccc(-c2cccc(NC(=O)c3cccc(Cl)c3)c2)cc1.O=C(O)C(F)(F)F` reads 12%.

Consider `O=C(Nc1cccc(CN2CCCN(CC3CCCCC3)CC2)c1)c1ccc(Cl)c(Cl)c1.O=C(O)C(F)(F)F`, for which the Inhibition was found to be 15%. On to `Nc1nccc2ccc(Oc3ccncc3)cc12`, for which the Inhibition turned out to be 81%.

As to `O=c1cc(NCCCNCc2cc(C(F)(F)F)ccc2F)[nH]c2ccccc12`, the Inhibition amounted to 43%.

In turn, `CCN1CCN(c2cc(C)c3cc(NC(=O)c4ccc([N+](=O)[O-])c(C)c4)ccc3n2)CC1` registered an Inhibition of 39%. Take `COc1cccc(C(=O)NCCOc2ccccc2)c1Oc1ccccc1`: the Inhibition was 98%. The molecule `COc1ccc2nccc([C@@H](O)CN3CCC(NCc4nc5ccccc5[nH]4)CC3)c2c1.O=C(O)C(=O)O` yielded an Inhibition of 2%.

As for `COc1ccc(-c2nc(NC(=O)CS(=O)(=O)c3ccc(C)cc3)sc2C)cc1`, the Inhibition is 94%. For `O=C(O)C(F)(F)F.O=c1cc(N2CCCNCC2)c(Cl)nn1Cc1ccc(NS(=O)(=O)c2ccc(Oc3ccccc3)cc2)cc1` the value was 0%; for `Cc1ccc(O)cc1Nc1ccnc2ccc(-c3cccc(CN(C)C)c3)cc12`, 99%. For `NC1CCN(Cc2cccc(-c3ccc(-c4nc5ccccc5[nH]4)cc3)c2)C1.O=C(O)C(F)(F)F` (configuration not stated) the value was 58%; for `Cc1ccc(C)c(NC(=O)Nc2ccc(Nc3nc(C)cc(N4CCOCC4)n3)cc2)c1`, 48%; for `C=CCN1C(=O)C(=Cc2cc(Br)ccc2O)SC1=Nc1ccccc1`, 55%. Turning to `Cc1cc(CN2CCC(N3CC(c4ccccc4)(c4ccccc4)OCC3=O)C2)ccc1O.O=C(O)C(F)(F)F` (configuration not stated), the Inhibition turned out to be 52%. Molecule `CN1CCC(Oc2ccc(CN3CC[C@H](NC(=O)c4cc(F)cc(F)c4)C3)c3ccccc23)C1.O=C(O)C(F)(F)F` (some centres not stated) yielded an Inhibition of 23%.

For `COc1cccc(-c2csc(C(=O)NCC3CCN(Cc4ccc(C(C)(C)C)cc4)C3)c2)c1.O=C(O)C(F)(F)F` (configuration not stated), the Inhibition was determined as 10%.

In the case of `Cc1ccc(NC(=O)c2cc(Br)cc(N3CCC(N(C)C)CC3)c2)cc1F.O=C(O)C(F)(F)F`, the Inhibition is on record as 80%. `Cc1ccc2c(c1)C1(CC(=O)N(CCc3scnc3C)C1=O)C(=O)N2Cc1ccccc1` (configuration not stated) registered an Inhibition of 73%. In turn, `CC(C)CC1c2[nH]c3ccccc3c2CCN1C(=O)CCc1ccccc1` (configuration not stated) displayed an Inhibition of 82%. The result for `O=C(Nc1ccc(C(=O)OCC2CCCCC2)cc1)N[C@@H](Cc1ccc(O)cc1)C(=O)NC1CCN(Cc2ccc(O)cc2)C1.O=C(O)C(F)(F)F` (some centres not stated) reads 0%. For the molecule `Cc1ccc(NC(=O)c2ccc(Cl)cc2)cc1-c1ccc(C(=O)Nc2ccncc2)cc1`, the Inhibition was 5%. For `Cc1cc(OCCCN2CCC(NS(=O)(=O)c3cccc(Br)c3)C2)c2ccccc2n1` (configuration not stated) the value was 40%; for `Cl.O=c1n(CC2CCCCC2)c2cc(Cl)cc(OCCNc3ccncc3)c2n1CC1CCCCC1`, 64%. For `CC(Cc1ccc(C(=O)OC(c2ccccc2)c2ccccc2)cc1)NCC(O)c1ccccc1.Cl` (configuration not stated) the value was 98%; for `Cl.Cn1ncc2c3c(CCN4CCC(NCc5cc6c(cn5)OCC6)CC4)c(Cl)cnc3ccc21`, 0%. As to `COc1ccc(Cc2nc(/N=C(\N)Nc3ccccc3)ccc2OC)cc1`, the Inhibition turned out to be 68%. The result for `O=C(Nc1ccc(-c2nc3ccc(NC(=O)c4ccc(Br)cc4)cc3[nH]2)cc1)c1ccc(Br)cc1` reads 4%. As to `CCCCCCCOc1ccc(NC(=O)Nc2ccc(Cn3ncc(N4CCCNCC4)c(Cl)c3=O)cc2)cc1.O=C(O)C(F)(F)F`, the Inhibition worked out at 28%. For `COc1cc(Nc2nccc(N3CCC(NS(=O)(=O)c4ccc(NC(C)=O)cc4)CC3)n2)cc(OC)c1OC` the value was 42%; for `O=C(c1ccccc1[N+](=O)[O-])N(Cc1ccccc1)c1ccccn1`, 0%; for `O=C(Nc1ccccc1-c1ccccc1)C1CCCN1C(=O)Nc1ccc(Cl)cc1` (configuration not stated), 90%. For `CC1(C)CN(CCC2CCC(NC(=O)/C=C/c3ccc(F)cc3F)CC2)Cc2ccc(C#N)cc21.Cl` (configuration not stated) the value was 77%; for `Cc1ccc(-n2nc3ccc(NC(=O)c4ccc([N+](=O)[O-])o4)cc3n2)cc1C`, 95%.
